# PubChem BioAssay AID886 (National Center for Advancing Translational Sciences (NCATS), 2007)
# Where “and” joins values, the source holds several entries; their conditions need not be identical. Identical values can stand only once. In all, about 73,000 compounds went through this assay and about 2,500 (3.4%) were called active. Where a call stands in place of a potency, no number is given. Not shown: some 7% with an inconclusive outcome. The full list was thinned out, with actives kept by preference. A number with no mark means an inactive call. Calls follow the shape of the dose curve; as a rule, active = well fitted inhibition curve with a large enough effect; inconclusive = small, poorly fitted or top-dose-only effect; inactive = no such curve, though single readings can be large or run the other way.
# Target: 3-hydroxyacyl-CoA dehydrogenase type-2 (Homo sapiens) (UniProt Q99714)
# Assay: qHTS Assay for Inhibitors of HADH2 (Hydroxyacyl-Coenzyme A Dehydrogenase, Type II); also: nearly all actives have a fitted effect of over 60% in size
# Conditions: recombinant HADH2, NADH fluorescence, beta-hydroxybutyryl-CoA; series mostly up to 57.1 µM
# Text: Assay Overview: NIH Molecular Libraries Screening Centers Network [MLSCN] NIH Chemical Genomics Center [NCGC] Structural Genomics Consortium [SGC] Grant Number: None HADH2: Hydroxyacyl-Coenzyme A dehydrogenase, type II, was supplied by researchers at the Structural Genomics Consortium, Oxford University lab (PI Udo Oppermann). The mitochondrial enzyme 17-hydroxysteroid dehydrogenase type 10 (HSD17-10) previously classified as type II hydroxyacyl-CoA dehydrogenase (HADH2) catalyzes the NAD+ dependent oxidation of a variety of substrates including acyl-CoAs, androgens and neurosteroids as well as bile acids(Shafqat N, Marschall HU, Filling C, et al. Biochemical Journal. 2003;376(Pt 1):49-60). The role in neurodegeneration by binding to amyloid-peptide led to its identification (Oppermann UC, et al FEBS Letters. 1999;451(3):238-242 and Yan SD, et al. Nature. 1997;389(6652):689-695), and mutations in its gene appear to be causative for 2-methyl-3-hydroxybutyryl-CoA dehydrogenase deficiency (Ofman R, et al. American Journal of Human Genetics. 2003;72(5):1300-1307). The enzyme was produced by E.coli fermentation as His-tagged recombinant for the purpose of X-ray structure determination, and had been mass-spectrometry characterized. Inhibition of HADH2 activity was screened by utilizing beta-hydroxybutyryl coenzyme A as an electron donor and NAD+ as an electron acceptor/cofactor. An increase in the fluorescence intensity due to conversion of NAD+ to NADH was used to measure the enzyme activity.
# Assay Protocol: Buffer: 100 mM Tris-HCl pH 9.0, containing 0.01 % Tween-20. Reagents/Controls: Buffer in columns 3 and 4 as negative control (no enzyme). Substrate/cofactor solution: 1 mM NAD+ and 90 uM beta-hydroxybutyryl coenzyme A (Sigma-Aldrich, St. Louis, MO) final concentrations dispensed throughout the plate. Enzyme: 20 nM HADH2 final concentration in columns 1, 2, 5-48. Column 1 is neutral (100% activity). Column 2 contained titration of apomorphine (Sigma-Aldrich, A 4393, PubChem CID 2215, top concentration 500 uM, then 1:2 dilution in duplicate) Assay Steps: Three uL of enzyme were dispensed to 1536-well Greiner black solid bottom plates. Compounds and controls (23 nL) were transferred via Kalypsys PinTool. The plates were incubated for 15 min at room temperature, and then 1 uL of substrate/cofactor solution was added to start the reaction. The plates were immediately transferred to and read every 30 seconds for 4 min on ViewLux High-throughput CCD imager (Perkin-Elmer) using 360 nm excitation and 450 nm emission fluorescence protocol. The fluorescence intensity difference between the last and the first time points was used to compute reaction progress.
# Potency is read from the fitted curve at half-maximal effect.
# Chain of 3-hydroxyacyl-CoA dehydrogenase type-2 (Homo sapiens) (Q99714 whole entry, looked up): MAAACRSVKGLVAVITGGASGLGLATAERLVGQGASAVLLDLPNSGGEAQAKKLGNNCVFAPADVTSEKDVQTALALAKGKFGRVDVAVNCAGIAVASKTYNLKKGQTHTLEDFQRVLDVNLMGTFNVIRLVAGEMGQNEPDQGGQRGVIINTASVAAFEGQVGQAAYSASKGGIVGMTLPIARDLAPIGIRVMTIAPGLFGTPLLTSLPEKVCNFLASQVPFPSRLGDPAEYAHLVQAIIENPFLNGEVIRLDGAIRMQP
# Chain of 3-hydroxyacyl-CoA dehydrogenase type-2 (Homo sapiens) (Q99714 whole entry, looked up): as above
Compound,Potency,"activity change, negative = inhibition"
CC[C@]1(O)C(=O)OCc2c1cc1n(c2=O)Cc2cc3ccccc3nc2-1,inactive,–
Nc1ccc(Cc2ccc(N)c(Cl)c2)cc1Cl,inactive,–
CC(C)(O/N=C(\C(=O)N[C@@H]1C(=O)N2C(C(=O)[O-])=C(C[n+]3ccccc3)CS[C@@H]12)c1csc(N)n1)C(=O)O,7.94 µM (active),–
Cc1cc(-c2ccc(N)c(C)c2)ccc1N,inactive,–
Fc1ccc(C(OCCN2CCN(C/C=C\c3ccccc3)CC2)c2ccc(F)cc2)cc1,inactive,–
N[C@H](Cc1o[nH]c(=O)c1Cl)C(=O)O,inactive,–
CC(=O)c1c(O)c(C)c(O)c(Cc2c(O)c3c(c(C(=O)/C=C\c4ccccc4)c2O)OC(C)(C)C=C3)c1O,12.6 µM (active) and 1 µM (active),–
BrC1C(Br)C(Br)C(Br)C(Br)C1Br (stereo not given),25.1 µM (active),–
CC(Cl)Cl,inactive,–
NC[C@H](O)c1ccc(O)cc1,inactive,–
CC(C)(c1ccccc1)c1ccc(O)cc1,inactive,–
O=C1C2(Cl)C3(Cl)C4(Cl)C(Cl)(Cl)C5(Cl)C3(Cl)C1(Cl)C5(Cl)C24Cl (stereo not given),inactive,–
C/C(=C\C=C/[C@@H](C)C(=O)O)[C@H]1CN[C@H](C(=O)O)[C@@H]1CC(=O)O,inactive,–
C[C@@]12CC[C@H]3[C@@H](CC[C@]4(O)C[C@H](O)CC[C@@]34C=O)[C@]1(O)CC[C@@H]2C1=CC(=O)OC1,inactive,–
COc1ccc(CN2CCN(c3ccccc3F)CC2)c(OC)c1,–,-2.55% [at 11.4 µM]
Clc1ccccc1,inactive,–
ClCCBr,inactive,–
Nc1ccc([N+](=O)[O-])cc1,inactive,–
ClC(Cl)(Cl)c1ccccc1,inactive,–
Cc1cccc([C@H](C)c2cnc[nH]2)c1C,inactive,–
c1ccc(CN2CC[C@@]3(CCCNC3)C2)cc1,inactive,–
NCC[Se][Se]CCN,–,1.13% [at 11.4 µM]
CCOC(=O)c1c(-c2ccccc2)oc2ccc(OC(=O)N(C)C)cc12,7.94 µM (active),–
CC(=O)O[C@H]1CC[C@@]2(C)[C@@H](CC[C@H]3[C@H]2CC(=O)[C@]2(C)[C@@H]3C[C@@H](N3CC3)[C@H]2C(C)=O)C1,–,16.9% [at 11.4 µM]
Clc1ccc([C@@H]2C[C@H]3CC[C@@H]2N3)cn1,inactive,–
COC(=O)N(c1ccc(OC)cc1)P1(=S)OCCC(C)O1 (stereo not given),1 µM (active),–
O=C(O)C(=O)Cc1ccc2c(c1)OCO2,–,-12.9% [at 11.4 µM]
CCCCN1C2CCC1CC(OC(c1ccc(F)cc1)c1ccc(F)cc1)C2 (stereo not given),inactive,–
C[C@H](Br)C(=O)N[C@H](CO)C(=O)O,–,-0.293% [at 11.4 µM]
O=[N+]([O-])c1ccc(Cl)c(Cl)c1,31.6 µM (active),–
